# Measured values as given in PubChem BioAssay (EPA / NIEHS).
# Inconclusive results are not listed. Calls of active or inactive are those of the source. The calls were made as follows: active = hit-call score of the fitted dose curve at least 0.9, where 1 is the maximum; inconclusive = response in the unintended direction; inactive = score below 0.9.
# Assay: CCTE_Shafer_MEA_acute_AB: CCTE's Alamar Blue Assay for Cytotoxicity in the Neural Acute Assay, Shafer Lab (AID 2284069);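 also: active compounds lower the viability signal compared with DMSO wells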
# Protocol: CCTE_Shafer_MEA_acute assay is conducted using Axion Biosystems 48 well microelectrode array (MEA) plates and Maestro recording system. Each well of the MEA plate contains a grid of 16 microelectrodes embedded in the culture surface. Electrically active cells, such as neurons, can be cultured over the electrodes, and electrical activity in these cells can be recorded extracellularly. The spontaneous firing of neurons is captured from each electrode on a microsecond timescale providing both temporally and spatially precise data. […] The CCTE_Shafer_MEA_acute assay uses primary cultures of rat cortical neurons. As these cultures mature over time, neural networks develop functional activity and form cohesive networks in which electrical activity can be highly coordinated. Baseline 40-minute recordings are made on days post-plating 13 or 15, followed by a secondary 40-minute recording after chemical exposure.CCTE_Shafer_MEA_acute_AB is a component of the CCTE_Shafer_MEA_acute assay. It measures the resazurin reduction using fluorescence.Data from the assay component CCTE_Shafer_MEA_acute_AB was analyzed into 1 assay endpoint. This assay endpoint, CCTE_Shafer_MEA_acute_AB, was analyzed in the positive analysis fitting direction relative to DMSO as the negative control and baseline of activity. Using a type of viability reporter, loss-of-signal activity can be used to understand cell viability.
# Metabolic activity was determined using the CellTiter Blue (CTB) assay (Promega Cat. #8081), following the manufacturer's instructions with the following modifications. Following the removal of the 50 uL sample for the LDH assay, 450 uL of media was removed from each well and replaced with 200 uL of fresh media containing a 1:6 dilution of CTB reagent for the determination of metabolic activity. Fluorescence was measured in a Fluorostar Optima fluorimeter using an excitation wavelength of 544 nm and an emission wavelength of 590 nm.
row,Structure (SMILES),outcome
1,Oc1ccc(O)cc1,inactive
2,CN(C)CCCN1c2ccccc2Sc2ccc(Cl)cc21,inactive
3,c1ccc2occc2c1,inactive
4,CCc1cc(C2=C(C(=O)O)N(c3ccccc3C(F)(F)F)S(=O)(=O)c3ccccc32)cc2c1OCO2,inactive
5,CC(C)NCC(O)c1ccc(O)c(O)c1 (stereo not given),inactive
6,Cc1cc(Cc2ccc(N)c(C)c2)ccc1N,inactive
7,Cc1c(C)c2c(c(C)c1O)CCC(C)(COc1ccc(CC3SC(=O)NC3=O)cc1)O2 (stereo not given),inactive
8,CCCC(=O)O,inactive
9,COc1ccc(OC(F)(F)F)cc1CN[C@H]1CCCN[C@H]1c1ccccc1,inactive
10,CN(C)C(=O)NC1(c2ccccc2)CCN(CC[C@@]2(c3ccc(F)c(F)c3)CN(C(=O)c3ccccc3)CCO2)CC1,inactive
11,CN(C)C(=O)NC1(c2ccccc2)CCN(CCC[C@]2(c3ccc(Cl)c(Cl)c3)CCCN(C(=O)c3ccccc3)C2)CC1,inactive
12,O=C1OC(c2ccc(O)cc2)(c2ccc(O)cc2)c2ccccc21,inactive
13,CC(C)COC(=O)CCCCC(=O)OCC(C)C,inactive
14,Nc1nc(=S)c2[nH]cnc2[nH]1,inactive
15,NC(=Nc1ccccc1)Nc1ccccc1,inactive
16,COC(=O)[C@H]1[C@H]2C[C@@H]3c4[nH]c5cc(OC)ccc5c4CCN3C[C@H]2C[C@@H](OC(=O)c2cc(OC)c(OC)c(OC)c2)[C@@H]1OC,inactive
17,CSc1ccc(Oc2ccc(S(N)(=O)=O)cc2CN(C)C)cc1C,inactive
18,O=C(N[C@@H](c1ccccc1)[C@@H]1CCCCN1)c1cccc(C(F)(F)F)c1Cl,inactive
19,CCN(CC)CCOc1ccc(C(=C(Cl)c2ccccc2)c2ccccc2)cc1,inactive
20,C/C=C/c1ccc(OC)cc1,inactive
